# Data taken from the supplement of paper PMC12632987.
# T1: USP38, Q8NB14
# T1 chain: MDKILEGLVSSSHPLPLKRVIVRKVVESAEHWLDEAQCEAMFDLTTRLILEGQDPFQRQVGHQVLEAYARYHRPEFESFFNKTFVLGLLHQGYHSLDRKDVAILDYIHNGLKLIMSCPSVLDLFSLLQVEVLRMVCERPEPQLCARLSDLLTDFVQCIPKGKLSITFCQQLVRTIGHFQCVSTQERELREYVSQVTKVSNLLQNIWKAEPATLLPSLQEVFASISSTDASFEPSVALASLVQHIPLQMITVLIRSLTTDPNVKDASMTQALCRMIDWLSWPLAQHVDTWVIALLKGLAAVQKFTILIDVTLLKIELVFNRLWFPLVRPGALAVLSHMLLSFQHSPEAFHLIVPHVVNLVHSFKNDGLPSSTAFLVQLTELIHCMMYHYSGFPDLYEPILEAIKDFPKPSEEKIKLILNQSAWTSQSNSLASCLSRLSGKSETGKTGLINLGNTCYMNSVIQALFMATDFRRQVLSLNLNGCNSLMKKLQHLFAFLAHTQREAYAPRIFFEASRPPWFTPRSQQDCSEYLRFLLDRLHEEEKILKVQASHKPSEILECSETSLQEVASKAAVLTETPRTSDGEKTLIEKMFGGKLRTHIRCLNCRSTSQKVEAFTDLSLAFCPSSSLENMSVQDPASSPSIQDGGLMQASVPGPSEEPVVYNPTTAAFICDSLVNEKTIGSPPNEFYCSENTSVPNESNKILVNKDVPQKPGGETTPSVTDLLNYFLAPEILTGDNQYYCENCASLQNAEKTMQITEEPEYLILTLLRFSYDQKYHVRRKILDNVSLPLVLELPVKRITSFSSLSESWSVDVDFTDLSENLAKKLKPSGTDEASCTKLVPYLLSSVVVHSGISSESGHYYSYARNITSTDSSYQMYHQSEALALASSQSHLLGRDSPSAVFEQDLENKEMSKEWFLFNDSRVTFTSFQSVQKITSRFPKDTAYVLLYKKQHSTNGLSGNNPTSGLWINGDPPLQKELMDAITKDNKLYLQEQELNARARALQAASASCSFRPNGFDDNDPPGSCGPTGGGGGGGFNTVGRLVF
# Target: T1, USP38, Q8NB14
# Assay: median log2 fold change of GCK-ALFA target abundance (FLAG IP / Myc IP barcode read proportion) (log2 ratio); each designed protein is fused to an ALFA-tag nanobody in HEK293 cells to bring the named protein to FLAG-tagged glucokinase (GCK); Myc marks an untargeted standard; higher = target protein stabilised (more abundant)
# Details: target protein: 3xFLAG-MCP-GCK-ALFA reporter; HEK293 landing pad (RPLP)
# Summary of the method: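 Binders fused to an ALFA nanobody were recombined as a library into HEK293 landing-pad cells, which were induced with 2 μg mL^−1 doxycycline and then transfected to express a FLAG-tagged target and a Myc-tagged standard. After 48 h, circular RNA barcodes recovered by anti-FLAG and anti-Myc immunoprecipitation of lysates were reverse transcribed, amplified and sequenced. Each binder's target abundance is the median log2 ratio of FLAG to Myc barcode read proportions, from barcodes present at ≥10^−7 in both replicates, binders carrying ≥3 barcodes per replicate, a 10^−6 pseudocount and pooled replicates.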
row,Binder,median log2 fold change
1,usp_38_diff_out_17_125_217 (protein) SSEELKEEIEKALKEAEELLKKAKELLEAGAPFEEIMAALDKAADALGKLAVLLRKLREESEDPAQAAKFIKEATKRADELIDEYTKLATEAFQREADAA,-0.0349
2,usp_38_diff_out_17_26_230 (protein) AAEERRREARELMRELERRTAEALKEIEKLIEEGKLEEAEKKLDELVDEFTELATRLLELAADDDELFEEAVRVIDAAADRIAAAGNLLREAKKKKREEE,-0.167
3,usp_38_diff_out_17_26_237 (protein) SAEEKRKEAEKLLEELEKYVKETLEKIDKLIEEGKFEEAKKLLDELVTETTKRFTEILELAADDPELMDKALAKYDELSGQIAARYRRLEEARREAEAKA,0.259
4,usp_38_diff_out_17_26_239 (protein) SSEEKRKEAEKLLKEMEEKTEEALKEIDKLIAEGKFAEAQKLLDETIDYVTEKSTEILELASDDDELFEKVMEKIDKISDRLAAAGARLRAARRAARAAA,-0.0256
5,usp_38_diff_out_16_37_208 (protein) AEAKLAEFAAFMERAIEEARRLAEEARRLAEEGAPVEEIERLLEELRRLLDEVVERTTEVLEEVPEHADEILALYDRAATEIAEAGQEIREELRRRREEE,-0.00395
6,usp_38_diff_out_17_125_218 (protein) SDEELKKEIERLLEEAERLLEEAEKALEEGAPFEEIRKLLDEAADALGQAAVKLRELREKSEDPAQAAKFIKEATERANELIDRYTELATRAFLREAEAA,0.0443
7,usp_38_diff_out_16_37_210 (protein) GEEVLKEFKEFMEKAIEEAKKLAEEAKKLAKEGADIEELKKLKEELEKLIDEAVEKTTEALEKVPEKIEEIFAEFDKFADEAAKAGKEIDKAIKEAKKKK,-0.522
8,usp_38_diff_out_16_37_207 (protein) GEEKLKEFKKFMEEAMKKAKKLAEEAKKLAKEGKDKKEIEKLQKELDKLLDEVNEKTTEVLEEVPEKADEILAEYDKAATTIAEAGATIRAELRKARAAE,0.0801
9,usp_38_diff_out_17_125_214 (protein) DFEELVKKIEELLAEAEKLVKEAKKLLEEGAPPAEVRAALDKARDALGALAKALRELRRTSKDKAQAAKVIKEANEKADKLIDELTKLETEVFLREADAA,-0.149
10,usp_38_diff_out_16_37_211 (protein) MEEEIEKARKEMEEHLEKALELAERALKLVEEGASEAEIEKAMQEATDALLKAGRAAAELIHLDPSLEDEVVARYDEVATRVAALLREVQEALRARRAAE,0.0682
11,usp_38_diff_out_17_130_224 (protein) SAEEVEALKEYLEAEKKNVESVKEDAKKDFERAKKNPVTLDRVEHALEGNIKYMEETIKEAEKLKKEYPEVKEAADKLIKAAKKAKEEFEKYLKEVKALK,0.401
12,usp_38_diff_out_16_37_204 (protein) GEELLKEYKEFVEKVIKEAKKLAEEAKKLAKAGADLAEIRAIQEKLNELLDELVERTTEVLEKVPEHAEEILEEYDKAATEIAKAGAEIRAELRKAKAAA,-0.535
13,usp_38_diff_out_16_37_205 (protein) GEELLEEFRRFMEEAEREARRLAEEARELAEKGADIEEIERVLEELERLLDEVVERTTEVLEAVPEHADEILAEYDRAATTLAEAGKEIREKLREAKEKE,-0.436
14,usp_38_diff_out_17_125_212 (protein) MFEELKKKIEELLEEARRLVEEAERALAAGAPTAEVRRLLDQAADALGQLAVELRKLREESKDKAQAAKVIKEATKEANELIDRLTELETRVFLREAEAA,-1.04
15,usp_38_diff_out_17_130_225 (protein) SADEVEALKEYLEAEKANIEAVAADAERDLARAKRLPVTLPRVRHALEGNIKYMEETIKEAEEIKKKYPEVAAAADALIKAARDAKAKFEAMLAEVDALE,0.15
16,usp_38_diff_out_17_26_231 (protein) SAEAARAKAEALLKELVAETDKALKEIDKLIKEGKFEEAEKLLDETVDKVTEKATEIFELAADDEALLDKANKTIGDIFDKLAARYKELQAARKAAKAAA,-0.439

row,Binder,median log2 fold change
1,usp_38_diff_out_17_125_215 (protein) SDEELKKEIEKKLKEAEELLKEAEKALEAGAPAEEVEKLLDAAADALGQLAVLLRELREKSKDKAQAAKFIKKATEEANKLIDRYTELAERNFLRVAEEQ,-0.432
2,usp_38_diff_out_17_125_216 (protein) SDEELKEKAEELLKKAEELLKEAEKLLEEGAPAEEVEKKLDEAADALGQLAVTLRELREKSEDKAQAAKFIKELTKKANELIDRYTELATANFQRVADAQ,-0.484
3,usp_38_diff_out_17_125_221 (protein) TDEELKKEIEEALKKAEELLKKAKKLLEEGAPFEEIRAELDKAADALGKLAVLLRELREKSEDKAQAAKFIKEATERANKLIDEYTKLATEAFLREAEAA,-0.359
4,usp_38_diff_out_17_26_238 (protein) EAEERRKEARKLLEELKEKTEKDLEEIRKLIKEGKFEEAEKLLDETIDYVTEKSTEILELAADDDELFAEALAAIDEIFDKLAAAGKELREAKREAREKE,-0.0599
5,usp_38_diff_out_17_130_227 (protein) SAEEIESLKEYLRAEKENLKSVKEEAKKNLERAKKNPVTLDRVSHGLEGVATYAEDTIKEAKELLKKYPEVAEEAKELIKVAEEARKEAKELLKEVEKLK,0.32
6,usp_38_diff_out_17_125_213 (protein) AEAALIAEIEALLAEATAKVKEAEALLKAGAPTEEVLKALDAARDALGALAVALERLRRESADRAQAAAVIKAATAEADKLIDRLTELETEAFLRQAEEA,0.41
7,usp_38_diff_out_17_130_228 (protein) MEEEIESLKEYLEAEKKNLESVAKQAEEDYERAKKNPVTLDRVIHGLEGVATYAEDTIKEAKELIKEYPEVKEEAEKLIKVAEEAKKKAEALKKKLEALK,0.184
8,usp_38_diff_out_17_125_220 (protein) SDEELKKKAEELLKKAEELLKQAEKALEEGAPFEEIEKLLDEAADALGELAKTLRELREKSKDPAQAAKFIKEATEKANELIDRYTELATRAFLRQAEAA,0.167
9,usp_38_diff_out_16_37_206 (protein) AEKLLAEFKAFVEEIIERARRLAEEARRLAEEGAPIEEIERVLRELEELLDELVERTTEVLEKVPEHADEILAEYDRAATEIAEAGAEIRKALRERKEKE,-0.0578
10,usp_38_diff_out_17_26_240 (protein) SMEERRKEARKLLEEMEKRVEEDLKKIRELIKEGKFEEAEELLNKTIDYVTETSTKILELAADDDELFDEAMEAIDKISDKLAEAGKELREAKREAREKA,0.0157
11,usp_38_diff_out_17_26_234 (protein) SAEEERRRARELLEELRRRTEEALARIRELIAAGRFAEAQALLDATVTEVTATATEIFELAADDDELLDEVNRAVGEIFDRLAAAGRELREARRAAAAAA,-0.0515
12,usp_38_diff_out_17_26_236 (protein) SAEERREEARRALEELRADTDAALKEIDALIKAGKFEEAQALLDKLVDDFTKRATEILELAADDPELMDEALRAIGEVADKIAAAGSRLRAARKAAREAA,0.0259
13,usp_38_diff_out_17_26_235 (protein) SAEEKRKKALELLKELEKETEKELEEIEKLIKEGKFEEAEKKLDELVTKTTEKTTEILELAADDPELVEEVLKSYDKISDKIAEKYKELQEAKKKARAEA,0.284
14,usp_38_diff_out_16_37_209 (protein) AEKVLEEFKKFMEEAIKRAEEIGRRARELEEEGADLEELERLLEELERLLDEAVKRLTEALEKVPEKIEELFAIYDEFADAAARAGAIIREAIRRARERA,0.0185
15,usp_38_diff_out_17_130_223 (protein) SEDEIEALKEYLEAEKKNIKSVAEEAEKDFERAKKHPVTLDRALHALDGVIKYYEETIEEAKKILKEYPEVKEAAEELIKTAEEAKKKAEKLKKELEKLK,0.232
16,usp_38_diff_out_17_125_219 (protein) SDADLEAEAKALLAEAKALLKEAEKLLKEGAPFEEIRKKLDAAADKLGQLAVTLQQLRDKSKDKAQAAKFIKEMTAEANKLIDEYTKLATEAFLREAEEA,-0.0439
